Source: PubChem (several laboratories)
Rows were chosen to be rich in hits. Some 12% of all compounds tested hit in one or more screens of this group.
WT yeast gro inh – growth inhibition of WT yeast, mitochondrial fusion screen | hit rate 2.1% among 190,000 | mitochondrial fusion phenotypic screen, WT strain | inhibition, % at 10 µM; in the data active = inhibition above about 58%; tested in S. cerevisiae
m-calpain inh – calpain II (pig) inhibition | hit rate 0.37% among 220,000 | inhibition, % at 16 µM | purified calpain II, fluorogenic peptide substrate, 30 min;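 active = inhibition above about 50%, limit read from the data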
ROMK mod – modulators of human ROMK potassium channel. B-score at 10 µM. Tet-inducible ROMK, thallium flux fluorescence; actives lie on both sides. hit rate 2% among 130,000. P48048;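 active = signal ratio slope over the read window, or its plate-corrected B-score, at least 3 SD from the plate mean, either direction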;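 also: B-score of the F/F0 ratio slope over 7 to 12 s after thallium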
Target sequence (P48048 whole entry, looked up): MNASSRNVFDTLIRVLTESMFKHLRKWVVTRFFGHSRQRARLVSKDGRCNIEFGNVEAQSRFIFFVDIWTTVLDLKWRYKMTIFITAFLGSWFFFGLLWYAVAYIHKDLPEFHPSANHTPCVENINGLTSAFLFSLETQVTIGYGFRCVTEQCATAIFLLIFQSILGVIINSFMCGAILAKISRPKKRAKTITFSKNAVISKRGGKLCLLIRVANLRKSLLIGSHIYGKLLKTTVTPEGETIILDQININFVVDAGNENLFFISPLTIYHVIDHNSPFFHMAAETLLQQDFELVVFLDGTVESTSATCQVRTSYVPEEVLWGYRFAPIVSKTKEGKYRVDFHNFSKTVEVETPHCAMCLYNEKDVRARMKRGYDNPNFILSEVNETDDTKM
Lmaj promast – inhibitors of Leishmania major promastigote growth; Leishmania major promastigotes, resazurin fluorescence viability; inhibition, % at 10 µM; hit rate 9% among 200,000; in the data active = inhibition above about 50%;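 also: promastigotes grown with compound for 44 hours at 28 °C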
KCC2 mod – modulates chloride dependent transport by human KCC2 | Q9H2X9 | KCC2 cells, thallium flux FluoZin-2 fluorescence | B-score of Tl+ flux slope (higher = more flux/activation; lower = inhibition) at 10 µM | hit rate 2.2% among 190,000 | AID 1456;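 active = thallium flux slope and its plate-corrected score both differing from the plate sample mean at a set confidence after two filtering rounds, in either direction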;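 also: slope of fluorescence scaled to starting intensity during 10 to 20 s after thallium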
Of the large screens only hits and unclear results are named; the others gave an inactive call.

COCc1ccc([C@@H]2C[C@H]3CN(Cc4cccc(Cl)c4)C(=O)[C@]34CCCN24)o1	none
COc1ccc(Cc2nc3ccc(S(=O)(=O)N4CCOCC4)cc3[nH]2)cc1	WT yeast gro inh 79 (no result: ROMK mod)
COc1ccc(C(CCNCc2ccccc2)c2ccc(F)cc2)cc1 (stereo not drawn)	WT yeast gro inh 60, Lmaj promast 99 (no result: ROMK mod)
O=C(Nc1ccc(F)cc1)c1cc(S(=O)(=O)N2CCCCC2)cs1	none
CC1=NOC(=O)/C1=C\c1ccc(-c2ccc(Cl)cc2Cl)o1	WT yeast gro inh 85, Lmaj promast 93 (no result: KCC2 mod)
CC(C1CC1)N(Cc1ccccc1)C(=S)Nc1ccccc1Cl (stereo not drawn)	none
CC1(C(=O)NC2CCCCCCC2)CCC(=O)N1Cc1cccs1 (stereo not drawn)	none (no result: ROMK mod)
CC1CCCCN1C(=S)NCCc1ccccc1 (stereo not drawn)	none
CC1CCCN(C(=O)c2sc3cc([N+](=O)[O-])ccc3c2Cl)C1 (stereo not drawn)	m-calpain inh 68 (no result: ROMK mod)
CCC(C)NC(=O)Cc1cn(C)c2ccccc12 (stereo not drawn)	none
CCN(CC)S(=O)(=O)c1ccc(/C=C/C(=O)Nc2ccc(F)cc2F)cc1	Lmaj promast 56.5 (no result: ROMK mod)
O=C(O)CCc1nn2c3ccccc3n(Cc3ccccc3F)c2nc1=O	none
CCCC1C2C(=O)N(c3cccc(C)c3)C(=O)C2ON1c1ccccc1 (stereo not drawn)	none (no result: WT yeast gro inh, ROMK mod, Lmaj promast)
Cc1cc[n+](CC(=O)c2ccc(NC(=O)c3ccccc3)cc2)c2ccccc12	WT yeast gro inh 60.5
O=C(N/N=C/c1ccccc1O)C(=O)Nc1ccccn1	none
CCn1c(=O)c([N+](=O)[O-])c(NCCCn2ccnc2)c2ccccc21	none (no result: WT yeast gro inh, ROMK mod, Lmaj promast)
CCC(C)N(C)Cc1cccc(C2(O)CCN(S(=O)(=O)c3ccc(F)c(C)c3)CC2)c1 (stereo not drawn)	Lmaj promast 99
OCc1nc2ccccc2n1CCCOc1ccc(Br)cc1	KCC2 mod -2.9 (no result: ROMK mod)
Cc1nnc2ccc(-c3cccc(NS(C)(=O)=O)c3)nn12	none
CCOC(=O)C1CCN(Cc2ccc(OC)c(C)c2OC)CC1	Lmaj promast 64
Fc1cccc(COc2ccccc2C(=S)N2CCCC2)c1	none
CC1/C(=N/O)CC(c2ccccc2)N(C)C1c1ccccc1 (stereo not drawn)	WT yeast gro inh 98 (no result: ROMK mod)
Cc1cc(Cl)c(S(=O)(=O)Nc2cccc(O)c2)cc1OCC(N)=O	Lmaj promast 53.2
COc1ccccc1CN1CCSCC1	Lmaj promast 63
Nc1nc(SCC(=O)Nc2cccc(Oc3ccccc3)c2)n[nH]1	Lmaj promast 56 (no result: ROMK mod)
Cc1ccc(C(=O)N/N=C\c2ccc([N+](=O)[O-])s2)cn1	Lmaj promast 100
Cc1[nH]c2ccc(F)cc2c1CCN(Cc1cccnc1)C(=S)Nc1cccc(F)c1	Lmaj promast 100.3
Cc1ccc(C)c(NC(=S)N(Cc2ccco2)C(C)c2cccs2)c1 (stereo not drawn)	WT yeast gro inh 69, Lmaj promast 63
CCOc1ccc(/C=C(\C#N)C(=O)Nc2cccnc2)cc1	none (no result: ROMK mod)
CCOc1ccc(N(CC(=O)NCC2CCCO2)C(=O)CCC(=O)Nc2nccs2)cc1 (stereo not drawn)	none
CC(C)C(=O)N1CCN(c2ccc(NC(=O)c3ccc(Br)o3)cc2)CC1	none
Cc1ccc(C2N=C(N)Nc3nc(=O)c4ccccc4n32)cc1 (stereo not drawn)	none (no result: WT yeast gro inh, ROMK mod, Lmaj promast)
COc1ccc(CNCCC2(C(C)C)CCOC(C)(C)C2)cc1 (stereo not drawn)	none (no result: WT yeast gro inh, ROMK mod, Lmaj promast)
COc1ccc(NC(=O)[C@@H](NC(=O)c2ccccc2)C(C)C)cc1S(=O)(=O)N1CCCCC1	Lmaj promast 72.4 (no result: ROMK mod)
Cc1ccc(NC(=O)N2CCCC2)cc1Cl	Lmaj promast 94.7
Cc1[nH]nc2c1C(c1ccoc1)C(C#N)=C(N)O2 (stereo not drawn)	none
O=C1NN(c2ccc(Cl)cc2)C(=O)/C1=C\c1ccc(-c2cccc(C(=O)O)c2)o1	none (no result: KCC2 mod)
CCOC(=O)c1c(CN2CCCCC2)n(C)c2cc(Br)c(OC)cc12	Lmaj promast 99 (no result: ROMK mod, KCC2 mod)
Cn1c(CN2CCOCC2)nnc1SCc1ccc(C#N)cc1	none (no result: KCC2 mod)
Cn1c(=O)c2c(nc(CN3CCN(Cc4ccccc4)CC3)n2Cc2cccc(Cl)c2)n(C)c1=O	none (no result: m-calpain inh, ROMK mod)
Cc1cc(NC(=O)NCC(F)(F)F)no1	none (no result: WT yeast gro inh, ROMK mod, Lmaj promast)
COc1cc(C2C(C#N)=C(N)N(Nc3ccccc3)C3=C2C(=O)CC(C)(C)C3)ccc1OCc1ccccc1 (stereo not drawn)	Lmaj promast 100.0 (no result: ROMK mod)
O=C(C1CCCN(S(=O)(=O)c2cccc3nsnc23)C1)N1CCCCCC1 (stereo not drawn)	none
Cc1nn(-c2ccccc2)c(Cl)c1C(=O)OC(C)C(=O)NC(=O)NC1CCCCC1 (stereo not drawn)	WT yeast gro inh 69 (no result: ROMK mod)
O=C1C2=C(NC(=S)NC2c2ccc(Cl)cc2)NC(c2ccc(Cl)cc2)N1c1ccc(Cl)cc1 (stereo not drawn)	Lmaj promast 100 (no result: ROMK mod)
CC(=O)N(C)Cc1ccc(C(=O)CCl)cc1	Lmaj promast 101
Cc1ccc(-c2cc(C(=O)N3N=C(C(F)F)CC3(O)C(F)F)c3ccccc3n2)cc1C (stereo not drawn)	WT yeast gro inh 92.1, Lmaj promast 60.6 (no result: ROMK mod)
Cc1cc(N)n(Cc2cccs2)n1	none (no result: ROMK mod, KCC2 mod)
CCCCC(=O)NC(=S)Nc1ccccc1N1CCCCC1	WT yeast gro inh 65.4
Nc1nc2ccccc2n1C(=O)c1ccc(F)cc1	none
Oc1ccc(C=Nc2cccc3ncccc23)c(O)c1	none (no result: ROMK mod)
COc1ccc2cc(C(=O)C3CCCN(Cc4cnc(C)s4)C3)ccc2c1 (stereo not drawn)	Lmaj promast 79.2 (no result: ROMK mod)
Nc1nc(Nc2cccc(F)c2)nc2ccccc12	Lmaj promast 89
CC(C)(C)n1nnnc1C(c1cccnc1)N1CCN(C(=O)c2ccco2)CC1 (stereo not drawn)	Lmaj promast 68 (no result: ROMK mod)
COc1cccc(CNC(=O)CCS(=O)(=O)c2cccs2)c1	none (no result: ROMK mod)
CCc1nc(SCC(=O)c2cccc([N+](=O)[O-])c2)n[nH]1	Lmaj promast 61
COc1cc(O)sc1C=Nc1ccc(Cl)cc1Cl	none
COC(=O)[C@@H]1C[C@]2(OC(=O)c3ccccc3)C=CC(=O)C[C@@H]2N1C(=O)OCc1ccccc1	Lmaj promast 100.3
Cc1ccc(-c2nc3ncccc3o2)cc1NC(=S)NC(=O)c1ccco1	none
CC(=O)c1cccc(NC(=O)C(OC(=O)c2cccc(S(=O)(=O)N(C)c3ccccc3)c2)c2ccccc2)c1 (stereo not drawn)	Lmaj promast 96 (no result: ROMK mod)
CC1(C)CC(=O)c2cnc(NC(=O)CSC(=S)N3CCCCC3)nc2C1	none (no result: WT yeast gro inh, ROMK mod, Lmaj promast)
CCCN1C(=O)c2ccc(C(=O)NC3CCCCC3)cc2C1=O	none (no result: ROMK mod, KCC2 mod)
Cc1cc(N/N=C/c2cccc(Br)c2)nc2ccccc12	Lmaj promast 61
CCCCNC(=S)Nc1ccc(C(F)(F)F)cc1	none
